Assay results from PubChem BioAssay AID1159580 (chemical genetic matrix, 2015).
Hit rate of the full screen: of about 5,500 compounds, about 2,000 (36%) were called active. About 18% were inconclusive and are not listed. The list shows a part of the results. A number with no mark means an inactive call. No stated cut-off is given here; in the data, active means normalized growth mostly below about 0.91 (no sharp cut-off); inconclusive means no clear call, values can overlap the other calls; inactive means mostly above about 0.92.

Assay: chemical genetic growth profiling, strain panel (AID 1159580);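 further: tested at 20 µM; growth read once vehicle control cultures reached saturation at 30 °C; 1 = growth at the plate median or of vehicle wells; lower values mean less growth of the strain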
Details: growth OD
[1] = S. cerevisiae deletion strains, locus YDR150W, strain NUM1, hits give low values
[2] = S. cerevisiae deletion strains, locus YMR263W, strain SAP30, hits give low values
[3] = S. cerevisiae deletion strains, locus YMR307W, strain GAS1, hits give low values
[4] = S. cerevisiae deletion strains, locus YNL322C, strain KRE1, hits give low values
[5] = S. cerevisiae deletion strains, locus YDL101C, strain DUN1, hits give low values
[6] = S. cerevisiae deletion strains, locus YHR030C, strain SLT2, hits give low values
[7] = S. cerevisiae deletion strains, locus YHR079C, strain IRE1, hits give low values
[8] = S. cerevisiae deletion strains, locus YJL095W, strain BCK1, hits give low values
[9] = S. cerevisiae deletion strains, locus YJR066W, strain TOR1, hits give low values
[10] = S. cerevisiae deletion strains, locus YLR113W, strain HOG1, hits give low values
[11] = S. cerevisiae deletion strains, locus YNL183C, strain NPR1, hits give low values
[12] = S. cerevisiae deletion strains, locus YOR231W, strain MKK1, hits give low values
[13] = S. cerevisiae deletion strains, locus YPL256C, strain CLN2, hits give low values

## CC(C)(C)c1cc(/C=C(\C#N)C(N)=S)cc(C(C)(C)C)c1O
S. cerevisiae deletion strains, locus YAL040C, strain CLN3, hits give low values
  normalized growth: 0.912
S. cerevisiae deletion strains, locus YCL061C, strain MRC1 (second series), hits give low values
  normalized growth: 1.01
[1]
  normalized growth: 1
S. cerevisiae deletion strains, locus YDR363W, strain ESC2, hits give low values
  normalized growth: 1.04
S. cerevisiae deletion strains, locus YER002W, strain NOP16, hits give low values
  normalized growth: 0.997
[2]
  normalized growth: 1.01
[3]
  normalized growth: 1.01
S. cerevisiae deletion strains, locus YNL175C, strain NOP13, hits give low values
  normalized growth: 1.02
S. cerevisiae deletion strains, locus YNL197C, strain WHI3, hits give low values
  normalized growth: 0.913
S. cerevisiae deletion strains, locus YNL224C, strain SQS1, hits give low values
  normalized growth: 0.929
[4]
  normalized growth: 1.02
S. cerevisiae deletion strains, locus YOR083W, strain WHI5 (second series), hits give low values
  normalized growth: 0.832 (active)

## O=C1c2ccccc2C(=O)N1CNc1ccc(N2CCOCC2)cc1
S. cerevisiae deletion strains, locus YAL013W, strain DEP1, hits give low values
  normalized growth: 1
S. cerevisiae deletion strains, locus YBR229C, strain ROT2, hits give low values
  normalized growth: 1
S. cerevisiae deletion strains, locus YCL061C, strain MRC1, hits give low values
  normalized growth: 0.999
[5]
  normalized growth: 1.01
[1]
  normalized growth: 0.901
S. cerevisiae deletion strains, locus YEL061C, strain CIN8, hits give low values
  normalized growth: 0.986
S. cerevisiae deletion strains, locus YGR078C, strain PAC10, hits give low values
  normalized growth: 1
[6]
  normalized growth: 0.976
S. cerevisiae deletion strains, locus YHR087W, strain rtc3, hits give low values
  normalized growth: 1.02
S. cerevisiae deletion strains, locus YJR043C, strain POL32, hits give low values
  normalized growth: 1
S. cerevisiae deletion strains, locus YJR075W, strain HOC1, hits give low values
  normalized growth: 1.01
S. cerevisiae deletion strains, locus YKL190W, strain CNB1, hits give low values
  normalized growth: 0.994
S. cerevisiae deletion strains, locus YLR039C, strain RIC1, hits give low values
  normalized growth: 1.02
S. cerevisiae deletion strains, locus YLR058C, strain SHM2 (second series), hits give low values
  normalized growth: 0.997
S. cerevisiae deletion strains, locus YLR085C, strain ARP6, hits give low values
  normalized growth: 0.977
S. cerevisiae deletion strains, locus YLR262C, strain YPT6, hits give low values
  normalized growth: 1.01
S. cerevisiae deletion strains, locus YML094W, strain GIM5, hits give low values
  normalized growth: 1.02
S. cerevisiae deletion strains, locus YMR219W, strain ESC1, hits give low values
  normalized growth: 1
[2]
  normalized growth: 0.993
[3]
  normalized growth: 1.01
S. cerevisiae deletion strains, locus YNL153C, strain GIM3, hits give low values
  normalized growth: 1.01
S. cerevisiae deletion strains, locus YNL298W, strain CLA4 (second series), hits give low values
  normalized growth: 1.02
[4]
  normalized growth: 0.977
S. cerevisiae deletion strains, locus YNR030W, strain Alg12, hits give low values
  normalized growth: 0.994
S. cerevisiae deletion strains, locus YOL006C, strain TOP1, hits give low values
  normalized growth: 0.997
S. cerevisiae deletion strains, locus YPL055C, strain LGE1, hits give low values
  normalized growth: 0.861
S. cerevisiae deletion strains, locus YPL241C, strain CIN2, hits give low values
  normalized growth: 1.01
S. cerevisiae deletion strains, locus YPR135W, strain CTF4, hits give low values
  normalized growth: 1.09
S. cerevisiae strains, strain wild type, hits give low values
  normalized growth: 1.02

## OC[C@H]1O[C@H](O[C@]2(CCl)O[C@H](CCl)[C@@H](O)[C@@H]2O)[C@H](O)[C@@H](O)[C@H]1Cl
[6]
  normalized growth: 1.04
[7]
  normalized growth: 0.979
[8]
  normalized growth: 0.996
[9]
  normalized growth: 0.952
[10]
  normalized growth: 0.977
[11]
  normalized growth: 0.895
[12]
  normalized growth: 0.972
[13]
  normalized growth: 0.984

## FC(F)(F)c1cccc(NC(=S)NN=C2CCCCCC2)c1
S. cerevisiae deletion strains, locus YAR019C, strain CDC15, hits give low values
  normalized growth: 0.978
S. cerevisiae deletion strains, locus YBL105C, strain PKC1, hits give low values
  normalized growth: 0.983
S. cerevisiae deletion strains, locus YBR135W, strain CKS1, hits give low values
  normalized growth: 0.994
S. cerevisiae deletion strains, locus YBR136W, strain MEC1, hits give low values
  normalized growth: 0.987
S. cerevisiae deletion strains, locus YBR160W, strain CDC28, hits give low values
  normalized growth: 0.991
S. cerevisiae deletion strains, locus YDL017W, strain CDC7, hits give low values
  normalized growth: 0.983
S. cerevisiae deletion strains, locus YDL028C, strain MPS1, hits give low values
  normalized growth: 0.997
[5]
  normalized growth: 0.984
S. cerevisiae deletion strains, locus YDL108W, strain KIN28, hits give low values
  normalized growth: 1
S. cerevisiae deletion strains, locus YDL132W, strain cdc53, hits give low values
  normalized growth: 0.989
S. cerevisiae deletion strains, locus YDL214C, strain PRR2, hits give low values
  normalized growth: 0.909
S. cerevisiae deletion strains, locus YDR052C, strain DBF4, hits give low values
  normalized growth: 0.982
S. cerevisiae deletion strains, locus YDR054C, strain cdc34, hits give low values
  normalized growth: 0.966
S. cerevisiae deletion strains, locus YDR226W, strain ADK1, hits give low values
  normalized growth: 0.978
S. cerevisiae deletion strains, locus YDR477W, strain SNF1, hits give low values
  normalized growth: 0.91
S. cerevisiae deletion strains, locus YER123W, strain YCK3, hits give low values
  normalized growth: 0.831
S. cerevisiae deletion strains, locus YER133W, strain GLC7, hits give low values
  normalized growth: 0.892
S. cerevisiae deletion strains, locus YFL009W, strain cdc4, hits give low values
  normalized growth: 0.986
S. cerevisiae deletion strains, locus YFL029C, strain CAK1, hits give low values
  normalized growth: 0.983
S. cerevisiae deletion strains, locus YFR003C, strain YPI1, hits give low values
  normalized growth: 0.989
S. cerevisiae deletion strains, locus YFR019W, strain FAB1, hits give low values
  normalized growth: 0.946
S. cerevisiae deletion strains, locus YFR028C, strain CDC14, hits give low values
  normalized growth: 0.992
S. cerevisiae deletion strains, locus YGR040W, strain KSS1, hits give low values
  normalized growth: 0.914
S. cerevisiae deletion strains, locus YGR052W, strain FMP48, hits give low values
  normalized growth: 0.924
S. cerevisiae deletion strains, locus YGR092W, strain DBF2, hits give low values
  normalized growth: 0.823
[6]
  normalized growth: 0.846 (active)
[7]
  normalized growth: 0.81
S. cerevisiae deletion strains, locus YHR082C, strain KSP1, hits give low values
  normalized growth: 0.997
S. cerevisiae deletion strains, locus YHR205W, strain SCH9, hits give low values
  normalized growth: 0.914
S. cerevisiae deletion strains, locus YIL147C, strain SLN1, hits give low values
  normalized growth: 0.987
[8]
  normalized growth: 0.887
S. cerevisiae deletion strains, locus YJL128C, strain PBS2, hits give low values
  normalized growth: 0.98
S. cerevisiae deletion strains, locus YJL157C, strain FAR1, hits give low values
  normalized growth: 0.869
S. cerevisiae deletion strains, locus YJR016C, strain ILV3, hits give low values
  normalized growth: 0.993
S. cerevisiae deletion strains, locus YJR066W, strain TOR1 (second series), hits give low values
  normalized growth: 0.827
[9]
  normalized growth: 0.907
S. cerevisiae deletion strains, locus YKL048C, strain ELM1, hits give low values
  normalized growth: 0.949
S. cerevisiae deletion strains, locus YKL067W, strain YNK1, hits give low values
  normalized growth: 0.92
S. cerevisiae deletion strains, locus YKL101W, strain HSL1, hits give low values
  normalized growth: 0.928
S. cerevisiae deletion strains, locus YKL193C, strain SDS22, hits give low values
  normalized growth: 0.986
S. cerevisiae deletion strains, locus YKL203C, strain TOR2, hits give low values
  normalized growth: 0.936
[10]
  normalized growth: 0.811 (active)
S. cerevisiae deletion strains, locus YLR133W, strain CKI1, hits give low values
  normalized growth: 0.921
S. cerevisiae deletion strains, locus YLR403W, strain SFP1, hits give low values
  normalized growth: 0.882
S. cerevisiae deletion strains, locus YML070W, strain DAK1, hits give low values
  normalized growth: 0.897
S. cerevisiae deletion strains, locus YMR001C, strain CDC5, hits give low values
  normalized growth: 0.979
S. cerevisiae deletion strains, locus YMR205C, strain PFK2 (second series), hits give low values
  normalized growth: 0.936
S. cerevisiae deletion strains, locus YMR277W, strain FCP1, hits give low values
  normalized growth: 0.988
S. cerevisiae deletion strains, locus YNL006W, strain LST8, hits give low values
  normalized growth: 0.986
S. cerevisiae deletion strains, locus YNL020C, strain ARK1, hits give low values
  normalized growth: 0.902
S. cerevisiae deletion strains, locus YNL161W, strain CBK1, hits give low values
  normalized growth: 0.987
[11]
  normalized growth: 0.949
S. cerevisiae deletion strains, locus YNL207W, strain RIO2, hits give low values
  normalized growth: 0.98
S. cerevisiae deletion strains, locus YNL222W, strain SSU72, hits give low values
  normalized growth: 1
S. cerevisiae deletion strains, locus YNL307C, strain MCK1 (second series), hits give low values
  normalized growth: 0.798
S. cerevisiae deletion strains, locus YOL078W, strain AVO1, hits give low values
  normalized growth: 0.994
S. cerevisiae deletion strains, locus YOL136C, strain PFK27, hits give low values
  normalized growth: 0.896
S. cerevisiae deletion strains, locus YOR061W, strain CKA2, hits give low values
  normalized growth: 0.862
S. cerevisiae deletion strains, locus YOR119C, strain RIO1, hits give low values
  normalized growth: 0.973
[12]
  normalized growth: 0.828
S. cerevisiae deletion strains, locus YOR329C, strain SCD5, hits give low values
  normalized growth: 0.988
S. cerevisiae deletion strains, locus YPL031C, strain PHO85, hits give low values
  normalized growth: 0.884
S. cerevisiae deletion strains, locus YPL153C, strain RAD53, hits give low values
  normalized growth: 0.872
S. cerevisiae deletion strains, locus YPL204W, strain HRR25, hits give low values
  normalized growth: 0.838
S. cerevisiae deletion strains, locus YPL209C, strain IPL1, hits give low values
  normalized growth: 0.988
[13]
  normalized growth: 0.84 (active)
S. cerevisiae deletion strains, locus YPR025C, strain CCL1, hits give low values
  normalized growth: 0.995
S. cerevisiae deletion strains, locus YPR106W, strain ISR1, hits give low values
  normalized growth: 0.994
S. cerevisiae deletion strains, locus YPR111W, strain DBF20, hits give low values
  normalized growth: 0.984
S. cerevisiae deletion strains, strain NNK1, hits give low values
  normalized growth: 1
S. cerevisiae deletion strains, strain TSCII, hits give low values
  normalized growth: 0.982
